# Imprint erasure – induces erasure of genomic imprints in mouse ES cells | AID 1948 | mouse ES Peg3-LacZ reporter, beta-gal luminescence, 40 h | Potency, µM (top dose mostly 60.7 µM), for the others: at the highest dose activity change, positive = activation, hits mostly activators | 110,000 compounds, 0.02% hits; also: potency is read from the fitted curve at half-maximal effect
#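 Readout: BetaGlo luminescence (5 min, room temp) for LacZ from the normally silent maternal Peg3 allele in female Peg3LacZ-Neo ES cells. Cells 300/well, 40 h, 37C, 5% CO2. Data normalized per plate to negative controls.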
# p53ts 39C tox – cytotoxicity in p53ts cells at nonpermissive temperature. H1299-p53A138V viability at 39C, ATP luminescence, 24 h. Potency, µM (series often up to 46.1 µM), without a hit: at the top dose activity change, negative = cell killing, most hits filed as cytotoxic. 130,000 compounds, 1.5% hits. AID 902; also: potency is read from the fitted curve at half-maximal effect; % is scaled to controls: 0 for no effect and ±100 for the full control effect; nearly all actives have a fitted effect of over 55% in size
# IkB signaling – inhibitors of IkB signaling in ABC-DLBCL cells | AID 445 | ABC-DLBCL IkBa-CBG/CBR dual luciferase ratio, 4 h; response scale: scaled: untreated 0%, proteasome inhibitor 100% | Potency, µM (top dose mostly 57.1 µM), for the others: top-dose IkBa stabilization activation | 110,000 compounds, 0.04% hits; active = well fitted curve in the direction sought with a large enough effect in the signal ratio, not every such curve was filed as active; inconclusive = small, poorly fitted or top-dose-only effect, or a change in a side signal; the % refers to the signal ratio;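 also: potency is read from the fitted curve at half-maximal effect; the direction sought is a rising ratio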
#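 Luminescence ratio of IκBα-fused green versus native red beetle luciferase in OCI-Ly3 cells, 4 h post-doxycycline with compound; red signal alone, scaled from basal (0%) to zero light (-100%), flagged nonspecific or cytotoxic effects.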
# IMPase cell inh – IMPase inhibition in cells; P97697; AID 901; CHO-M1 cells, IP1 accumulation, HTRF TR-FRET ratio; 120,000 tested, under 10 active; inhibition (IP1 accumulation), % at 46.1 µM; active = well fitted curve in the direction sought with a large enough effect in the signal ratio, not every such curve was filed as active; inconclusive = small, poorly fitted or top-dose-only effect, or a change in a side signal; inactive = no such curve, though single readings can be large or run the other way; the % refers to the signal ratio;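 also: cells stimulated with carbachol in lithium chloride buffer; plate controls were DMSO basal wells for no effect and reference inhibitor wells for full effect; higher means more IMPase inhibition seen as more IP1 and lower FRET ratio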
# Target sequence (P97697 whole entry, looked up): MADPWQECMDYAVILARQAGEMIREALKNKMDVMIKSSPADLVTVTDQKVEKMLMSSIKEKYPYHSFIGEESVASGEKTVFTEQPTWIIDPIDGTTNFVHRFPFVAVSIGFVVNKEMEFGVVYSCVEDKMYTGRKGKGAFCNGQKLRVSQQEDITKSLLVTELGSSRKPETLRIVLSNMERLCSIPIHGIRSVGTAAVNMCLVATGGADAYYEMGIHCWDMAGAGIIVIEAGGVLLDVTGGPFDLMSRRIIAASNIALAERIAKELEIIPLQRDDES
#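 Elevated IP1 in lysates lowers TR-FRET signal (665/620 ratio and 620 channel reported). Cells were CHO-M1, given carbachol (50 uM as added) plus 50mM LiCl, pH 7.4, 30 min, 37C; compounds titrated up to 46 uM; AC50 by Hill equation.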
# Luciferase inh – firefly luciferase inhibition; purified firefly luciferase, luminescence, 8 min; Potency, µM (titrated, usually from 57.1 µM), for inactives: at the top dose activity change, negative = inhibition, usual class: inhibitors; 72,000 compounds, 2.2% hits; also: potency is read from the fitted curve at half-maximal effect; % is scaled to controls: 0 for no effect and ±100 for the full control effect; nearly all actives have a fitted effect of over 40% in size
#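 Here, luciferase activity is measured as luminescence following an 8 min room-temperature reaction at 10 uM ATP, pH 7.2. Every library sample is titrated.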
# p53ts 32C kill – p53ts cell cytotoxicity, permissive temperature; 130,000 compounds, 0.93% hits; Potency, µM (series often up to 46.1 µM), without a hit: at the top dose activity change, negative = cytotoxicity, hits mostly cytotoxic; H1299-p53A138V at 32C, ATP luminescence viability, 24 h; AID 924;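 also: potency is read from the fitted curve at half-maximal effect; 0% = DMSO and -100% = full killing by reference compound; nearly all actives have a fitted effect of over 55% in size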
#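 ATP-content luminescence (ATPlite) read-out after 24 h compound exposure at 32C in H1299-p53A138V cells (600/well). Tested up to 46 uM. Normalized to DMSO (0%) and 100 uM tamoxifen (100% killing); Hill-fit AC50.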
# The depositor's hits bear a star; ? = inconclusive; · = no result given; ! = not active in a repeat; [ ] = remark or other dose. Shown is part of a subset that was picked to be rich in hits. Unless noted, calls follow the shape of the dose curve; as a rule, active = well fitted curve in the direction sought with a large enough effect; inconclusive = small, poorly fitted or top-dose-only effect, or another doubt; inactive = no such curve, though single readings can be large; an effect the other way counts as inactive or inconclusive.
SMILES,Imprint erasure,p53ts 39C tox,IkB signaling,IMPase cell inh,Luciferase inh,p53ts 32C kill
Cc1nc(-c2ccccc2)sc1-c1ccc(SCC(=O)Nc2cccc(C(F)(F)F)c2)nn1,-15%[10.9 µM],10µM*,0%,·,·,-9%
Cc1cc2nc(-c3ccc(SCC(=O)N4CCN(C(=O)c5ccco5)CC4)nc3)[nH]c2cc1C,-42%,5µM*,?,-10,0.63µM*,6.3µM*
CCCCN1C(=O)c2[nH]nc(-c3ccccc3O)c2C1c1ccc(OCc2ccccc2)c(OC)c1 (stereo unspecified),-11%[10.9 µM],-11%,?,·,·,25%
CCCNc1ncnc2c1cnn2-c1ccc(OC)cc1,·,·,·,-4,7.9µM*,·
Cc1c(C(=O)Nc2nc(-c3ccc(F)cc3)ns2)oc2ccc(Br)cc12,-10%[10.9 µM],-8%,-1%,·,·,7%
C[C@@]12C(=O)OC(=O)[C@@]1(C)[C@H]1CC[C@@H]2O1,·,83%,4µM*!,12,-2%[11.4 µM],149%
CCn1c(=O)n(CC)c2cc(N3CCCC3)c(NC(=O)Nc3cc(C)cc(C)c3)cc21,3%[10.9 µM],13µM*,?,·,·,?
CCOC(=O)NC(=O)CSc1nc(C)cc(C)c1C#N,·,6.3µM*,-2%,-7,-29%,5µM*
Cc1ccc(NC(=O)C2CCN(S(=O)(=O)c3cccc4nonc34)CC2)c(Cl)c1,-3%[10.9 µM],24%,0%,·,·,3%
Clc1cccc(-c2nc(-c3ccccn3)no2)c1,-93%,3.2µM*,?,2,2.5µM*,5µM*
O=C(COc1ccccc1Cl)Nc1ccc(Cl)cn1,-51%,16µM*,-2%,-3,16µM*,13µM*
O=C(COC(=O)C1CCC1)NCc1ccccc1Cl,2%,2%,1%,7,16µM*,-3%
CCN(CCNC(=O)C1CCN(Cc2nc(-c3cccc(Cl)c3)oc2C)CC1)c1ccccc1,-20%,16µM*,?,-3,0%,13µM*
O=C(CSc1c[nH]c2ccccc12)N1CCOCC1,-5%,5%,-1%,2,1%,-8%
CC(C)OCc1cc(CN2CCN(c3ccccc3)CC2)c(O)c2ncccc12,-40%[10.9 µM],-20%,3%,·,·,-11%
COC(=O)C/C=C\[C@@H](C)[C@@H](/C=N\O[C@@H](C)c1cc(-c2c(C)cc(C)cc2C)no1)NS(=O)(=O)c1ccc(C)cc1,·,-6%[9.22 µM],·,·,0%[11.4 µM],1%[9.22 µM]
CCC(=O)Nc1ccc(NC(=O)c2ccco2)cc1,-34%,10µM*,3%,25,?,13µM*
CCN(CC)CCCC(C)n1c(-c2ccccc2)nc2c(NCCOC)nc(C)nc21 (stereo unspecified),-7%,-20%,·,·,·,-11%
COc1ccc(-c2coc3ccc(O[C@@H]4O[C@@H](COC(C)=O)[C@@H](OC(C)=O)[C@@H](OC(C)=O)[C@H]4OC(C)=O)cc3c2=O)cc1,·,·,4%[11.4 µM],·,0%[11.4 µM],·
COc1ccc(NC(=O)C(=O)NCC(c2cccnc2)N2CCc3ccccc3C2)cc1 (stereo unspecified),-15%[10.9 µM],10µM*,-2%,·,·,?
Oc1cc(O)cc(/C=C\c2ccc(O)c(O)c2)c1,·,?,3%,10,13µM*,13µM*
Cc1cccc(N/C=C/C(=O)c2cccs2)c1C,·,10µM*,·,-2,·,·
Clc1ccc(-c2nnc(-c3ccccc3)o2)c(Cl)c1,-31%,10µM*,?,1,2µM*,7.9µM*
COc1ccccc1-c1cc(C(=O)Nc2cccnc2)no1,-42%,?,?,-16,13µM*,?
Cc1ccc2nc3c(c(Nc4ccc(C)c(C)c4)c2c1)CCC3,-10%[10.9 µM],10µM*,?,-9,·,?
CCCOc1ccc(-c2nonc2NC(=O)COc2ccc(C)cc2)cc1OCCC,-4%[10.9 µM],-23%,-1%,·,·,0%
O=C(Nc1ccc2c(c1)OCO2)c1cnn2cccnc12,-80%,?,4%,8,20µM*,?
COc1nc(-c2ccc(C)cc2)ccc1-c1noc(-c2ccco2)n1,-12%,-7%,0%,-4,-5%,-15%
CCOCCCNC(=O)c1ccc2c(c1)OCO2,-14%,-7%,-7%,4,-2%,-7%
COCc1nnc(NC(=O)c2sc3ccccc3c2Cl)s1,-62%,16µM*,?,-3,20µM*,?
